Drawing on PubChem BioAssay, this text covers z-score for 9 compounds.

This assay can be described thus: resazurin metabolic signal in HepG2 cells – cell-based, resazurin fluorescence, 24 h, PK04 Diversity Set, profiling panel (AID 1172). Note: test concentration not given here. The settings on record: HepG2 viability, higher = more signal. For orientation: Alamar Blue is a resazurin reagent that responds to reducing activity.
For `COCCOC(=O)N1C(=O)[C@@]2(c3cc(C#Cc4ccc(OC)cc4)ccc31)[C@H](C(=O)N1CCCCCCC1)[C@H]1C(=O)O[C@H](c3ccccc3)[C@H](c3ccccc3)N1[C@@H]2c1ccc(O)cc1`, the z-score is 0.808.

In turn, `CN(C)C(=O)[C@]1(CCC(=O)OC(C)(C)C)N=C(c2ccc(OCCCO)cc2)O[C@@H]1c1ccccc1` came in with a z-score of -0.0109.

Take `COC(=O)c1c(CC[C@@H](CO)NC(=O)N[C@H](Cn2cc(-c3ccccc3C)nn2)C(C)C)oc(C(C)=O)c1C(=O)OC`: the z-score is -0.329.

In turn, `Cc1ccc(S[C@]2(C(=O)O)CC(=O)N(Cc3ccccc3Cl)[C@@H]2c2ccc(CO)cc2)cc1` displayed a z-score of -0.739.

`COCCOC(=O)N1C(=O)[C@@]2(c3ccccc31)[C@H](C(=O)N1CCN(c3ncccn3)CC1)[C@H]1C(=O)O[C@H](c3ccccc3)[C@H](c3ccccc3)N1[C@@H]2c1ccc(OCCO)cc1` returned a z-score of 0.0481.

Turning to `COCCOC(=O)N1C(=O)[C@@]2(c3cc(C#Cc4ccc(OC)cc4)ccc31)[C@H](C(=O)N1CCN(c3ncccn3)CC1)[C@H]1C(=O)O[C@H](c3ccccc3)[C@H](c3ccccc3)N1[C@@H]2c1ccccc1OCCO`, the z-score amounted to 0.205.

In the case of `NCCCCCNC(=O)[C@@H]1C[C@@H]2C(=O)N[C@@H](CCCCN)C(=O)N2[C@@H]1c1cccc(OCCO)c1`, the z-score was 1.03.

`COc1ccc([Si](C)(C)[C@H]2[C@H](CCn3cc([C@H](O)c4ccccc4)nn3)O[C@@]3(C(=O)N(Cc4ccc(N5CCC5=O)cc4)c4ccccc43)[C@@H]2C)cc1` gave a z-score of -0.225.

Regarding `O=C1C[C@@](C(=O)NCC(F)(F)F)(c2ccc([N+](=O)[O-])cc2)[C@@H](c2ccc(CO)cc2)N1C1CCCCC1`, the z-score was -0.289.
